The record followed here is PubChem BioAssay.

Experiment [1] in a line: HepG2 liver cancer cell viability effects, profiling panel, resazurin fluorescence, 24 h, PK04 Diversity Set (AID 1172). Further: test concentration not given here. Conditions: higher = more signal.
Experiment [2] can be described thus: basal S. cerevisiae growth modulation, no modifier, primary screen, OD600, strain BY4716, 24 h, basal condition (AID 1173). Particulars: OD600, 24 h, higher = more signal, called active from +8 up or from −8 down.
Experiment [3] can be described thus: MM1S myeloma cell viability, profiling panel, resazurin fluorescence, basal, 24 h, PK04 Diversity Set (AID 1174).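 Further: MM1S multiple myeloma cell line; test concentration not given here.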 Particulars: higher = more signal, called active from +8 up or from −8 down.
For experiment [4], the target named is Dihydroorotate dehydrogenase (quinone), mitochondrial (Plasmodium falciparum (isolate 3D7)) (UniProt Q08210). The experiment in a line: PfDHODH enzyme inhibitors, primary screen, biochemical, C-terminal His tag, absorbance 600 nm (AID 1175).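 Further: recombinant parasite enzyme with a five histidine tag at its C terminus; test concentration not given here.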 Particulars: DCIP absorbance 600 nm, higher = more signal, called active from +8 up or from −8 down.
A short description of experiment [5]: P. aeruginosa biofilm formation inhibitors, primary screen, strain PAO1, LB-PBS medium, absorbance 600 nm (AID 1176). Further: test concentration not given here. Particulars: P. aeruginosa PAO1 growth/biofilm, A600, 12 h; higher = more signal.
The nature of experiment [6]: S. cerevisiae RM11-1a growth modifiers, primary screen, strain RM11-1a, OD600, basal, 24 h (AID 1177).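 Further: cultures grown under basal conditions with no added stressor; test concentration not given here.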 Particulars: OD600, 24 h, higher = more signal, called active from +8 up or from −8 down.
Experiment [7] is described as follows: E. coli acrAB mutant growth effects, primary screen, E. coli filamentation inducers, strain DRC39, OD650, 24 h (AID 1178).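 Further: growth measured as culture turbidity by optical density at 650 nm; test concentration not given here.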 Conditions: higher = more signal, called active from +8 up or from −8 down.
Experiment [8] can be described thus: E. coli acrAB mutant growth effects, primary screen, E. coli filamentation inducers, strain DRC39, OD650, 48 h (AID 1179).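 Further: screen aims at cell division blockers that make cells filament.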 Particulars: E. coli DRC39 delta-acrAB growth, higher = more signal, called active from +8 up or from −8 down.
A short description of experiment [9]: RPMI8226 myeloma cell viability, profiling panel, resazurin fluorescence, basal, 24 h, PK04 Diversity Set (AID 1180).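 Further: RPMI8826 multiple myeloma cell line at 5000 cells per well; test concentration not given here.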 Conditions: higher = more signal.
In experiment [10] the target is E3 ubiquitin-protein ligase XIAP (Homo sapiens) (UniProt P98170). The experiment in a line: XIAP binders, primary screen, biophysical, small-molecule microarray, fluorescence 635 nm (AID 1181).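 Further: score merges 667 nm emission and signal to noise over triplicate slides.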 Particulars: small-molecule microarray binding, higher = more signal.

SMILES strings stand for the structures. Activity calls are given as the source filed them. Unless noted, how the calls were made is not given here.

E3 ubiquitin-protein ligase XIAP (Homo sapiens), sequence (P98170 whole entry, looked up): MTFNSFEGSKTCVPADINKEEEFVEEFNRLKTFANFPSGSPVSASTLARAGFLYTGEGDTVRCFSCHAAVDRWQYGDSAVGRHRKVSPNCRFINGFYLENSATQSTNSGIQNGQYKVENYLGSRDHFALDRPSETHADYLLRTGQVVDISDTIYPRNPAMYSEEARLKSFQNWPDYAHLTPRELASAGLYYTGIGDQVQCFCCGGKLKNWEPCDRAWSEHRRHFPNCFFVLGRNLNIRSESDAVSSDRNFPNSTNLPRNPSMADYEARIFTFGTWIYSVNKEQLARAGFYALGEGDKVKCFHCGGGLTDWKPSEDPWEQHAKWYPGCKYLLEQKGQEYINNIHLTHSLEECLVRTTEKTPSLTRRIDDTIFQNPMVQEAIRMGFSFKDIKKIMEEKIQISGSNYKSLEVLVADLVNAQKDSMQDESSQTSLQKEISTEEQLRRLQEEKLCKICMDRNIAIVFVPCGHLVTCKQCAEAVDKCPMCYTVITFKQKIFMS
Dihydroorotate dehydrogenase (quinone), mitochondrial (Plasmodium falciparum (isolate 3D7)), sequence (Q08210 whole entry, looked up): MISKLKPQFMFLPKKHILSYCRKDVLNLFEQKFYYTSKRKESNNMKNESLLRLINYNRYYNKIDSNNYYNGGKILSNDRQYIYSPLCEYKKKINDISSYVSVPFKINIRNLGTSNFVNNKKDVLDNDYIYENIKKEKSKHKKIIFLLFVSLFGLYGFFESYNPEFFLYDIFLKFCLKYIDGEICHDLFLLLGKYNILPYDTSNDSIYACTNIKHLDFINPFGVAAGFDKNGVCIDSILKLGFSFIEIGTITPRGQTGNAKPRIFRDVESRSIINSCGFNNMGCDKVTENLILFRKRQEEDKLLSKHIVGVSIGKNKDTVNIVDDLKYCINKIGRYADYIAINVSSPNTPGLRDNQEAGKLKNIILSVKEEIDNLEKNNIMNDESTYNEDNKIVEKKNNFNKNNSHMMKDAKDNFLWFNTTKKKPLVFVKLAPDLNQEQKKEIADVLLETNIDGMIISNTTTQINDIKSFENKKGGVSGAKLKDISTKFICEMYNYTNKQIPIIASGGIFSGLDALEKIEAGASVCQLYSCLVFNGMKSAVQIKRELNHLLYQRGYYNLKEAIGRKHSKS

Consider `C[C@H]1CC[C@@H](C(=O)O)N[C@@H]1c1ccc(C#Cc2ccccc2)cc1`, for which the z-score is -0.214 in experiment [1]; -19.1 (active) in experiment [2]; -0.477 (inactive) in experiment [3]; -0.446 (inactive) in experiment [5]; -18.9 (active) in experiment [6]; -0.0449 (inactive) in [7]. The z-score in experiment [8] is -0.384 (inactive); in experiment [9], 0.0569. The values for the composite z-score in [4] and in experiment [10] were -1.36 (inactive) and -0.0773, respectively.

As for `COC(=O)[C@@H]1CC[C@H](C)[C@@H](c2ccc(Br)cc2)N1`, the z-score in experiment [1] was 0.138; in experiment [2], 0.86 (inactive); in [3], 0.176 (inactive); in experiment [5], 0.119 (inactive); in [6], 1.27 (inactive); in experiment [7], 0.45 (inactive). In addition, the z-score in experiment [8] was -0.836 (inactive); in experiment [9], 0.279. Besides, the composite z-score was 0.496 (inactive) in experiment [4] and 1.27 in experiment [10].

As for `CCc1cc2c(nc1CC)CCN(CCC(C)=NOC(C)CN1CCCCc3nc(C)c(C)cc31)C2` (stereo not given), the z-score is 0.465 in experiment [1]; -1.61 (inactive) in [2]; 0.0376 (inactive) in experiment [3]; 0.417 (inactive) in [5]; 1.18 (inactive) in [6]; -0.148 (inactive) in experiment [7]. Moreover, the z-score in [8] is -1.83 (inactive); in experiment [9], 0.825. Moreover, the composite z-score is 0.0164 (inactive) in [4] and -0.02 in [10].

Regarding `CCN1C(=O)[C@H]2[C@H]3[C@H](O)[C@H](O)CC(=NO[C@@H](C)c4cc(-c5c(C)cc(C)cc5C)no4)[C@@H]3CC[C@H]2C1=O`, the z-score was 0.0416 in experiment [1]; -2.13 (inactive) in experiment [2]; -0.69 (inactive) in experiment [3]; 0.0646 (inactive) in [5]; 0.0564 (inactive) in experiment [6]; 0.767 (inactive) in experiment [7]. The z-score was 0.596 (inactive) in experiment [8] and -0.835 in experiment [9]. The composite z-score in experiment [4] is -0.126 (inactive); in experiment [10] it was -0.102.

Regarding `CC#CCOCCC=C1c2ccccc2[C@@H](OC)[C@@H]1C`, the z-score in [1] was 0.651; in experiment [2] it was -1.71 (inactive); in experiment [3] it was -0.725 (inactive); in [5] it was 0.204 (inactive); in [6], -0.551 (inactive); in experiment [7] it was -0.158 (inactive). Besides, the z-score in [8] is 0.212 (inactive); in [9], 0.258. Moreover, the composite z-score in experiment [4] is -0.412 (inactive); in experiment [10], 2.61.

In the case of `CC(C)CON=C1C[C@@H](O)[C@@H](O)[C@@H]2[C@@H]3C(=O)N(Cc4ccccc4)C(=O)[C@@H]3CC[C@H]12`, the z-score in experiment [1] is 0.0344; in experiment [2] it was -1.11 (inactive); in [3], 1.15 (inactive); in [5], 0.92 (inactive); in experiment [6] it was -1.17 (inactive); in [7], 0.68 (inactive). Also, the results for the z-score in [8] and in [9] were -1.08 (inactive) and 0.851, respectively. The composite z-score in experiment [4] is -0.451 (inactive); in experiment [10] it was -0.0436.

As for `COC(=O)[C@@H]1CC[C@H](C)[C@@H](c2ccc(C)cc2)N1C(=O)c1ccc(C=NOC[C@@H](O)[C@H]2O[C@@H]3OC(C)(C)O[C@@H]3[C@H]2O)cc1`, the z-score was -0.187 in [1]; -0.318 (inactive) in experiment [2]; -1.05 (inactive) in experiment [3]; 0.642 (inactive) in experiment [5]; -0.168 (inactive) in experiment [6]; 0.507 (inactive) in experiment [7]. Also, the results for the z-score in [8] and in experiment [9] were 0.577 (inactive) and -0.772, respectively. Besides, the composite z-score in experiment [4] was -0.354 (inactive); in experiment [10], -0.173.

On to `CO[C@@H]1[C@H](O)CO[C@H]1C=Cc1ccccc1`, for which the z-score was -1.01 in experiment [1]; -1.05 (inactive) in experiment [2]; 0.841 (inactive) in experiment [3]; -0.859 (inactive) in [5]; -0.113 (inactive) in [6]; -0.442 (inactive) in experiment [7]. Besides, the z-score is 0.207 (inactive) in experiment [8] and 0.941 in [9]. Further, the composite z-score was 0.295 (inactive) in experiment [4] and -0.123 in experiment [10].

Turning to `CC(C)CON=C1C[C@@H](O)[C@@H](O)[C@@H]2[C@@H]3C(=O)N(c4ccc(F)cc4F)C(=O)[C@@H]3CC[C@@H]12`, the z-score was 0.372 in [1]; -1.98 (inactive) in experiment [2]; 0.88 (inactive) in experiment [3]; -0.27 (inactive) in experiment [5]; -1.22 (inactive) in experiment [6]; 1.01 (inactive) in experiment [7]. In addition, the z-score was 0.15 (inactive) in experiment [8] and -0.226 in experiment [9]. Further, the figures for the composite z-score in [4] and in experiment [10] were -2.1 (inactive) and -0.0296, respectively.

As to `COCOc1ccc(Br)cc1C(=O)C=Cc1ccc2c(c1)OCO2`, the z-score in [1] was -2.37; in experiment [2] it was -3.33 (inactive); in experiment [3], -3.86 (inactive); in [5], 1.01 (inactive); in experiment [6], 0.616 (inactive); in experiment [7], 0.725 (inactive). For the same compound, the z-score in experiment [8] was 0.253 (inactive); in [9], -3.36. Besides, the values for the composite z-score in experiment [4] and in experiment [10] were -1.1 (inactive) and -0.0076, respectively.

Regarding `CCN1C(C)=C(C(=O)OC)[C@@H](c2ccccc2)N2C(=O)[C@](O)(C(=O)OC)CC(C(C)=O)=C12`, the z-score in [1] was -0.0348; in experiment [2], -1.38 (inactive); in experiment [3] it was 0.136 (inactive); in experiment [5] it was -0.242 (inactive); in [6], -0.695 (inactive); in [7], 0.538 (inactive). Moreover, the z-score in experiment [8] is 0.866 (inactive); in experiment [9] it was -0.11. Moreover, the figures for the composite z-score in [4] and in [10] were -1.27 (inactive) and 0.0264, respectively.

As for `CCCNC(=O)OC[C@H]1O[C@H](CCON=C2c3cc(OC)ccc3O[C@H](c3cccc(OC)c3)[C@H]2O)C=C[C@@H]1Oc1ccc(OC)cc1`, the z-score in experiment [1] is -0.286; in experiment [2] it was 0.668 (inactive); in [3], -0.801 (inactive); in [5], 0.724 (inactive); in [6] it was 0.391 (inactive); in [7], 0.885 (inactive). Besides, the figures for the z-score in experiment [8] and in experiment [9] were -0.034 (inactive) and -0.384, respectively. Also, the results for the composite z-score in experiment [4] and in experiment [10] were 0.159 (inactive) and 0.02, respectively.

As to `COC(=O)CC=C[C@@H](C)[C@@H](C=NOC[C@@H](O)COCc1ccco1)OC`, the z-score in experiment [1] was -0.195; in [2] it was -0.656 (inactive); in [3], -0.45 (inactive); in experiment [5], -1.23 (inactive); in experiment [6] it was 0.12 (inactive); in experiment [7], 0.539 (inactive). The figures for the z-score in [8] and in experiment [9] were 0.803 (inactive) and 0.11, respectively. In addition, the composite z-score in [4] is -0.527 (inactive); in [10], 0.0345.

As for `CO[C@H]1C[C@@H]2C[C@H](O)CC(CC(=O)O[C@@H](C=CCC(C)C)C[C@@H]3CC[C@H](C)[C@@H](C1)O3)O2`, the z-score is -0.37 in experiment [1]; -1.47 (inactive) in experiment [2]; -0.0942 (inactive) in experiment [3]; -0.139 (inactive) in experiment [5]; -1.65 (inactive) in [6]; -0.033 (inactive) in experiment [7]. Further, the figures for the z-score in experiment [8] and in experiment [9] were -0.394 (inactive) and -0.384, respectively. Besides, the composite z-score in [4] was -0.928 (inactive); in experiment [10] it was 0.0256.

On to `C[C@@H]1CC[C@H]2C(=O)O[C@@H](CN=[N+]=[N-])CN2[C@H]1c1ccc(Br)cc1`, for which the z-score is -0.607 in experiment [1]; -3.55 (inactive) in experiment [2]; -0.74 (inactive) in experiment [3]; -0.446 (inactive) in experiment [5]; 4.32 (inactive) in experiment [6]; 0.31 (inactive) in [7]. The results for the z-score in experiment [8] and in [9] were -1.66 (inactive) and -4.06, respectively. Further, the results for the composite z-score in experiment [4] and in [10] were 5.24 (inactive) and -0.0421, respectively.

Turning to `CCOC(=O)CCN1C(=O)[C@H]2[C@H]3[C@H](O)[C@H](O)CC(=NNC(=O)OCC)[C@H]3CC[C@H]2C1=O`, the z-score is -0.207 in [1]; -1.01 (inactive) in experiment [2]; 0.137 (inactive) in [3]; 0.614 (inactive) in [5]; 0.235 (inactive) in [6]; -0.216 (inactive) in [7]. For the same compound, the z-score in [8] was -0.318 (inactive); in experiment [9], -0.0651. Further, the composite z-score is 0.519 (inactive) in [4] and 0.106 in [10].

`COC(=O)[C@H](C)NC(=O)CCC1CC(OC(=O)NCc2ccc3c(c2)OCO3)CC2(CCCC(COC(=O)NCCCN3CCCC3=O)O2)O1` (stereo not given in full): the z-score is 0.161 in experiment [1]; 0.58 (inactive) in experiment [2]; -0.0358 (inactive) in experiment [3]; 0.226 (inactive) in [5]; 1.04 (inactive) in experiment [6]; 0.7 (inactive) in experiment [7]. Further, the z-score in [8] is -0.028 (inactive); in experiment [9], 0.0805. Further, the composite z-score in experiment [4] was 0.184 (inactive); in experiment [10], -0.245.

Regarding `CC(=O)OC[C@H]1O[C@H](CCON=C(C)CCN2CCCc3nc(C)c(C)cc32)C=C[C@@H]1OC(C)=O`, the z-score is 0.0171 in [1]; 1.34 (inactive) in experiment [2]; -0.102 (inactive) in [3]; 0.511 (inactive) in experiment [5]; 1.3 (inactive) in experiment [6]; 0.565 (inactive) in experiment [7]. In addition, the results for the z-score in experiment [8] and in experiment [9] were 0.16 (inactive) and -0.0643, respectively. Further, the composite z-score in experiment [4] was 0.245 (inactive); in experiment [10], -0.0878.

For `CC(C)C(=O)N[C@H]1CCCN1C(=O)C=Cc1ccccc1`, the z-score in experiment [1] was -0.274; in experiment [2], 0.881 (inactive); in experiment [3], -0.46 (inactive); in experiment [5], 0.897 (inactive); in experiment [6], 1.18 (inactive); in experiment [7], -0.0435 (inactive). Moreover, the z-score in [8] was -0.898 (inactive); in experiment [9], -1.03. The composite z-score in [4] was 0.581 (inactive); in experiment [10] it was -0.0476.
